Measurements from PubChem BioAssay (NCATS).
Inconclusive results are not listed. Calls of active or inactive are those of the source. Unless noted, calls follow the shape of the dose curve; as a rule, active = well fitted inhibition curve with a large enough effect; inconclusive = small, poorly fitted or top-dose-only effect; inactive = flat fitted curve, though single readings scatter.

How the values were obtained:
[1] = target: Androgen receptor (Homo sapiens) (UniProt P10275); test: qHTS assay for small molecule antagonists of androgen receptor signaling (AID 588516; active = well fitted curve in the direction sought with a large enough effect in the signal ratio, with a control signal flat, not every such curve was filed as active; the % refers to the signal ratio); details: AR-UAS-bla HEK293, beta-lactamase ratio, antagonist mode, 16 h; series mostly up to 76.8 µM
Sequence of Androgen receptor (Homo sapiens) (P10275 whole entry, looked up): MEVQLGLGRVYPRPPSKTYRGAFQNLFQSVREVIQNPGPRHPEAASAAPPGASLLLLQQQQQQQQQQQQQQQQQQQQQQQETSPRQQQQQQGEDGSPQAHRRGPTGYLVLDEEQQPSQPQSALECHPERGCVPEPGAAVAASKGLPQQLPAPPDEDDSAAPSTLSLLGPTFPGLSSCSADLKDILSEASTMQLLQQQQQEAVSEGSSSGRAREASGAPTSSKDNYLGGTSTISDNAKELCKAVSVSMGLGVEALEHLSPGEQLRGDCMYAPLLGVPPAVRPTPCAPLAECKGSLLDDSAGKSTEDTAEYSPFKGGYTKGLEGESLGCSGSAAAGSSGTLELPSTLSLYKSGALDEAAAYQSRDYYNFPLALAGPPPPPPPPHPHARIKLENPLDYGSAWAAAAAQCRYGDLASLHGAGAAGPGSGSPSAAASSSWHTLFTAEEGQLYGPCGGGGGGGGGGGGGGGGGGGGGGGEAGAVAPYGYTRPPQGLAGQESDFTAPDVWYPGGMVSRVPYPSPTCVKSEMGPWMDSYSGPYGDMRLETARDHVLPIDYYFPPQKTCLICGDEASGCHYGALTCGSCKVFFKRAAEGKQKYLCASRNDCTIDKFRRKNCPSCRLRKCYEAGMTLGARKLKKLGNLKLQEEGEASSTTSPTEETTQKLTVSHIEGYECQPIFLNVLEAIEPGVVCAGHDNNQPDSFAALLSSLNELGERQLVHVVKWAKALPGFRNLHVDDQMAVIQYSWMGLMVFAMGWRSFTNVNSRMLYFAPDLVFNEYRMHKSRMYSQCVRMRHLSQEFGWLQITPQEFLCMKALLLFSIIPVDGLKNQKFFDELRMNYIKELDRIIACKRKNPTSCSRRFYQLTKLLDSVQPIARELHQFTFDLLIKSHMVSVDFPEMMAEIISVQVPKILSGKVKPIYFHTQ
Outline: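 AR-UAS-bla GripTite HEK 293 cells (2000/well) treated with compound titrations plus 10 nM R1881 for 16 h at 37C. Beta-lactamase read by CCF4 FRET (460/530 nm); IC50 from Hill fits, normalized to R1881 and DMSO control wells.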

7G8 = test: qHTS profiling for inhibitors of Plasmodium falciparum proliferation (AID 504749); also: nearly all actives have a fitted effect of over 60% in size; also: potency is read from the fitted curve at half-maximal effect; details: P. falciparum in erythrocytes, SYBR Green DNA, 72 h; series mostly up to 28.7 µM
Outline: (§1)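 Parasite proliferation within erythrocytes, 72 h exposure. Endpoint: SYBR Green I fluorescence after overnight lysis at room temperature. Controls: 0.29 uM artemisinin, DMSO.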

AS120 = test: as above; details: P. falciparum in erythrocytes, SYBR Green DNA, 72 h; series mostly up to 28.7 µM
Outline: as §1

ATS95 = test: as above; details: P. falciparum in erythrocytes, SYBR Green DNA, 72 h; series mostly up to 28.7 µM
Outline: as §1

CP191 = test: as above; details: P. falciparum in erythrocytes, SYBR Green DNA, 72 h; series mostly up to 28.7 µM
Outline: as §1

CP215 = test: as above; details: P. falciparum in erythrocytes, SYBR Green DNA, 72 h; series mostly up to 28.7 µM
Outline: as §1

CP237 = test: as above; details: P. falciparum in erythrocytes, SYBR Green DNA, 72 h; series mostly up to 28.7 µM
Outline: as §1

CP247 = test: as above; details: P. falciparum in erythrocytes, SYBR Green DNA, 72 h; series mostly up to 28.7 µM
Outline: as §1

CP250 = test: as above; details: P. falciparum in erythrocytes, SYBR Green DNA, 72 h; series mostly up to 28.7 µM
Outline: as §1

CP291 = test: as above; details: P. falciparum in erythrocytes, SYBR Green DNA, 72 h; series mostly up to 28.7 µM
Outline: as §1

CP297 = test: as above; details: P. falciparum in erythrocytes, SYBR Green DNA, 72 h; series mostly up to 28.7 µM
Outline: as §1

CP315 = test: as above; details: P. falciparum in erythrocytes, SYBR Green DNA, 72 h; series mostly up to 28.7 µM
Outline: as §1

GB4 = test: as above; details: P. falciparum in erythrocytes, SYBR Green DNA, 72 h; series mostly up to 28.7 µM
Outline: as §1

JCK = test: as above; details: P. falciparum in erythrocytes, SYBR Green DNA, 72 h; series mostly up to 28.7 µM
Outline: as §1

PAD = test: as above; details: P. falciparum in erythrocytes, SYBR Green DNA, 72 h; series mostly up to 28.7 µM
Outline: as §1

PC26 = test: as above; details: P. falciparum in erythrocytes, SYBR Green DNA, 72 h; series mostly up to 28.7 µM
Outline: as §1

SC27B = test: as above; details: P. falciparum in erythrocytes, SYBR Green DNA, 72 h; series mostly up to 28.7 µM
Outline: as §1

TAB109 = test: as above; details: P. falciparum in erythrocytes, SYBR Green DNA, 72 h; series mostly up to 28.7 µM
Outline: as §1

TAB113 = test: as above; details: P. falciparum in erythrocytes, SYBR Green DNA, 72 h; series mostly up to 28.7 µM
Outline: as §1

W2 = test: as above; details: P. falciparum in erythrocytes, SYBR Green DNA, 72 h; series mostly up to 28.7 µM
Outline: as §1

Measured: Potency

CCCCCCCCC1CO1 (configuration not stated)
inactive: [1]

Nc1cc([N+](=O)[O-])ccc1O
inactive: [1]

O=C(Cl)c1ccc([N+](=O)[O-])cc1
inactive: [1]

Cc1ccc(N)cc1[N+](=O)[O-]
inactive: [1]

Cc1c(C(=O)O)c(O)cc2c1C(=O)c1c(O)c([C@H]3O[C@H](CO)[C@@H](O)[C@H](O)[C@H]3O)c(O)c(O)c1C2=O
not listed: [1]
inactive: all other assays above

O=[N+]([O-])c1cc(N(CCO)CCO)ccc1NCCO
inactive: [1]

C=C1CC[C@H](O)C/C1=C/C=C1\CCC[C@]2(C)[C@@H]([C@H](C)CCCC(C)C)CC[C@@H]12
inactive: ATS95 | CP191 | CP215 | CP291 | CP297 | CP315 | GB4 | JCK | PC26 | TAB113
active: 7G8 11.2 µM

NS(=O)(=O)c1cc2c(cc1Cl)N[C@H](Cc1ccccc1)NS2(=O)=O
not listed: [1] | ATS95
inactive: all other assays above

C[C@]12CC[C@H]3c4ccc(O)cc4CC[C@@H]3[C@H]1CC[C@@H]2OC(=O)CCC1CCCC1
active: 7G8 4.47 µM | CP237 8.91 µM | GB4 12 µM | PAD 10 µM | W2 9.53 µM
not listed: [1] | CP191 | PC26 | TAB113
inactive: all other assays above

Cc1cn([C@H]2C[C@H](N=[N+]=[N-])[C@H](CO)O2)c(=O)[nH]c1=O
not listed: [1]
inactive: all other assays above

O=C(O)[C@@H](S)[C@H](S)C(=O)O
active: 7G8 5.01 µM | AS120 5.62 µM | ATS95 6.31 µM | CP191 8.91 µM | CP215 9.53 µM | CP237 7.08 µM | CP247 7.94 µM | CP250 7.08 µM | CP291 12 µM | CP297 15.1 µM | CP315 15.1 µM | GB4 13.5 µM | JCK 11.2 µM | PAD 8.91 µM | PC26 8.49 µM | SC27B 11.2 µM | TAB109 5.62 µM | TAB113 11.2 µM | W2 3.38 µM
